Source: PubChem (National Center for Advancing Translational Sciences (NCATS))
Compounds with a hit are over-represented: about 2% of the library has one in this group of screens.
Rango-impB inh – qHTS Assay for Inhibitors of Rango (Ran-regulated importin-beta cargo) - Importin beta complex formation; 340,000 compounds, 0.031% hits; Importin subunit beta-1 (Homo sapiens), Q14974; Rango CFP/YFP FRET sensor + importin beta, 45 min; Potency, µM (titrated, usually from 92.2 µM); calls by dose curve; also: nearly all actives have a fitted effect of over 15% in size
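Inhibition scored from the CFP 486 nm/YFP 530 nm FRET ratio 45 min after adding 0.125 microM importin beta to 50 nM Rango biosensor preincubated 5 min with compound (room temperature, PBS with DTT, Tween-20, BSA). No-importin wells as positive control.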
aSyn rescue – qHTS of alpha-syn Inhibitors | Potency, µM (top dose mostly 46.1 µM), hits mostly activators | AID 652106, 2013 | 370,000 compounds, 0.14% hits | Yeast expressing alpha-synuclein, growth rescue, BacTiter-Glo, 24 h; also: nearly all actives have a fitted effect of over 65% in size
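Readout is rescue of growth in alpha-synuclein-expressing yeast, so inhibitors of toxicity appear as activators. Growth after 24 hr at 30 deg C in galactose medium is quantified by luminescence.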
Abeta rescue – qHTS for compounds that reverse cellular toxicity of Amyloid beta (A-beta) peptide in yeast: Primary Screen. Potency, µM (top dose mostly 46.1 µM), usual class: activators. 410,000 compounds, 0.063% hits. yeast expressing A-beta42, growth rescue, OD600, 48 h; response scale: 0% DMSO, 100% iron-clioquinol control; also: nearly all actives have a fitted effect of over 55% in size
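Yeast growth medium received pinned compounds, then yeast cells expressing toxic A-beta were added; plates incubated at 30 C for 48 hr. Growth read as absorbance at 600 nm, normalized to DMSO and equimolar FeCl3 plus clioquinol controls.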
Rango dissoc inh – qHTS Assay for Inhibitors of RanGTP induced Rango (Ran-regulated importin-beta cargo) - Importin beta complex dissociation; Potency, µM (highest dose often 46.1 µM); 340,000 compounds, 0.071% hits; Biochemical FRET Rango-importin beta, RanGTP-induced dissociation; AID 540253, 2011; calls by dose curve; also: nearly all actives have a fitted effect of over 45% in size
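Compounds preincubate 5 min with complex of recombinant Rango and importin beta in PBS with 1 mM DTT. Ran (0.6 uM) loaded with 2 mM GTP plus 0.2 uM RCC1 starts dissociation; FRET is recorded 45 min later.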
S-ASM inh – Inhibitors of Secretory Acid Sphingomyelinase (S-ASM): qHTS. Sphingomyelin phosphodiesterase (Homo sapiens), P17405. placental ASM, HMU-PC fluorogenic substrate, 60 min. Potency, µM (top dose mostly 57.5 µM), hits mostly inhibitors. 340,000 compounds, 0.006% hits. AID 504937, 2011
Target sequence (P17405 47-631 limits assumed): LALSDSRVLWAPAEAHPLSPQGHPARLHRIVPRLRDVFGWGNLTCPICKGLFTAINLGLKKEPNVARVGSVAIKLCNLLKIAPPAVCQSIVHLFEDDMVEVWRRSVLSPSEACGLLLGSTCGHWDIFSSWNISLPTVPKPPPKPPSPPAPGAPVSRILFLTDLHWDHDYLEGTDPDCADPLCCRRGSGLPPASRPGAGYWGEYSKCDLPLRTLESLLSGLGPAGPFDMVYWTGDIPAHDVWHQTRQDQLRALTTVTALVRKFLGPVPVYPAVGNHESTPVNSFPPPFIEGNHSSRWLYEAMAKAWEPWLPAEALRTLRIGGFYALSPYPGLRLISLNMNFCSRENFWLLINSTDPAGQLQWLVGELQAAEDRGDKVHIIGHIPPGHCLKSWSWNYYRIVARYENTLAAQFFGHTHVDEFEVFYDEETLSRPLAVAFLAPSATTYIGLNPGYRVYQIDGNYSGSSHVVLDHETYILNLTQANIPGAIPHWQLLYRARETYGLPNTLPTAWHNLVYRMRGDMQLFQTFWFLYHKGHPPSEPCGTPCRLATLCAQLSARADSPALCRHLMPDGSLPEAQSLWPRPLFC
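HMU-PC0 cleavage (9 uM final) by human placental ASM, 60 min at 37 °C following 10 min compound exposure at RT; stopped at pH 10, fluorescence Ex 386/Em 447 nm.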
TDP43 rescue – qHTS of TDP-43 Inhibitors. TDP-43 expressing yeast growth rescue, BacTiter-Glo, 24 h. Potency, µM (series often up to 46.1 µM), usual class: activators. 410,000 compounds, 1.8% hits. AID 652104, 2013; also: nearly all actives have a fitted effect of over 50% in size
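Readout is BacTiter-Glo luminescence of cell growth, so inhibitors register as activators. TDP-43-expressing yeast at OD600=0.02 in galactose medium, after raffinose pregrowth to mid-log, were incubated with compound for 24 hr at 30 deg C.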
A number is an active result; n = inactive; u = inconclusive; x = no result given; [ ] = dose if it differs, or a comment. Unless noted, calls follow the shape of the dose curve; as a rule, active = well fitted curve in the direction sought with a large enough effect; inconclusive = small, poorly fitted or top-dose-only effect, or another doubt; inactive = no such curve, though single readings can be large; an effect the other way counts as inactive or inconclusive.

SMILES	Rango-impB inh	aSyn rescue	Abeta rescue	Rango dissoc inh	S-ASM inh	TDP43 rescue
CCOC(=O)Nc1ccc(OC(=O)Oc2ccc(NC(=O)OCC)cc2)cc1	n	n	n	n	n	n
O=C(CSc1ccccc1)NCc1ccccc1	n	n	n	n	n	n
Cc1nc2ccccn2c1C(=O)CSc1ccccc1Cl	n	n	n[9.22 µM]	n	n	35.5µM
O=C1N2CCCc3cccc(c32)C12Nc1ccccc1S2 (stereo not given)	n	u	n	n	n	20µM
Cc1cc(Nc2ccc(Cl)cc2)n(-c2cccc(Cl)c2)n1	n	n	n	n	n	22.4µM
Cc1cccc(-c2nc(CCNC(=O)Cc3ccc(F)cc3)cs2)c1	x	x	n	x	x	n
COc1cc(SC)ccc1C(=O)NCCOc1ccc(Cl)cc1	n	n	n	n	n	18µM
O=S(=O)(NCc1ccccc1Cl)c1ccc(-c2cnc(C3CC3)o2)cc1	x	x	n	x	x	22µM
Cn1cnc([N+](=O)[O-])c1S(=O)(=O)c1cccc(Cl)c1	n	n	n	n	n	13µM
c1ccc(Sc2ncnc3ccccc23)cc1	n	n	n	n	n	13µM
O=C(Nc1ccc2c(c1)OCCO2)C(c1ccc(C(F)(F)F)cc1)n1c(=O)c(-c2cc3ccccc3[nH]2)nc2ccccc21 (stereo not given)	x	10µM	u	x	x	u
O=C(c1ccc(COc2c(F)c(F)c(F)c(F)c2F)o1)N1CCOCC1	n	n	n	n	n	n
C=C1C=C(C)n2ncc(C(=O)Nc3cccc(C(=O)Nc4cccc(C(F)(F)F)c4)c3)c2N1	x	n	x	x	x	x
Cc1csc(NC(=O)CCc2c(C)nc3cc(-c4ccc(Cl)cc4)nn3c2C)n1	n	n	n	n	n	n
NNc1nc2ccc(F)cc2s1	u	n	n	n	n	n
CCCCOc1ccc(C(=O)NCCc2csc(-c3cccc(F)c3)n2)cc1	x	x	n	x	x	n
COc1cc2c(cc1OC)/C(=C/C(=O)c1ccc(F)cc1)NCC2	u	n	n	n	n	10µM
COC(C(=O)C(O)C(C)O)C1Cc2cc3cc(OC4CC(OC5CC(O)C(O)C(C)O5)C(O)C(C)O4)c(C)c(O)c3c(O)c2C(=O)C1OC1CC(OC2CC(OC3CC(C)(O)C(O)C(C)O3)C(O)C(C)O2)C(O)C(C)O1 (stereo not given)	x	n	x	x	x	x
O=C(COc1ccccc1)NC(=S)N1CCc2ccccc21	n	n	n	n	n	n
CC(=O)c1sc(Nc2nc3cc4c(cc3s2)OCO4)nc1C	u	n	n	u	n	n
O=[N+]([O-])c1nn(-c2ccc3c(c2)OCCO3)n(O)c1=NC1CCCC1	n	n	n	n	n	5.01µM
S=c1[nH]nc(-c2ccc(Cl)cc2)n1-c1ccc(Cl)cc1	n	n	10µM	n	n	n
COc1ccc(-c2cc(C(=O)OC3CCOC3=O)c3ccccc3n2)cc1 (stereo not given)	u	n	n	u	n	15.8µM
CCc1nc(SCc2ccc(Cl)cc2)n[nH]1	n	n	n	n	n	13µM
Cc1ccc(N=Nc2ccc(O)c3ncccc23)cc1	n	u	u	n	n	n
SMILES	Rango-impB inh	aSyn rescue	Abeta rescue	Rango dissoc inh	S-ASM inh	TDP43 rescue
CCCC1CC(C)(c2csc(Nc3ccc(OCC)cc3)n2)OC1=O (stereo not given)	u	n	n	n	n	18µM
Cc1ccc(NC(=O)c2oc3ccccc3c2NC(=O)c2ccc(F)c(F)c2)cc1	x	x	n	x	x	n
COc1ccc(C(=O)CCC(=O)Nc2cc(C)ccc2C)cc1	x	x	n	x	x	11µM
Cc1ccc(C)c(OCCC(=O)OCC(=O)N2CCN(S(=O)(=O)c3ccc(Cl)cc3)CC2)c1	n	n	n	n	n	u
Cc1cc(S(=O)(=O)c2ccc([N+](=O)[O-])cn2)ccc1Br	n	n	n	n	n	1µM
CCOc1ccc(/C=C2/Sc3ccc(C(=O)N4CCOCC4)cc3N(C)C2=O)cc1OC	n	n	n	n	n	n
Cc1ccc(NS(=O)(=O)c2ccc(-c3cnc(C4CC4)o3)cc2)cc1	n	u	n	n	n	u
COc1cc(-c2nn3c(C4CCCCC4)nnc3s2)cc(OC)c1OC	n	n	n	n	n	n
COc1ccc([N+](=O)[O-])cc1NC(=O)CSCc1ccccc1	n	n	n	n	n	13µM
Cc1ccc(-c2noc(CNC(=O)COc3cc(C)c(Br)c(C)c3)n2)cc1	x	x	n	x	x	n
CCOc1cc(-c2nc3c(c(CC)nn3-c3ccccc3)c3cc(OC)c(OC)cc23)ccc1O	x	x	n	x	x	n
O=C(Nc1cccnc1)c1ccc([N+](=O)[O-])s1	n	n	n	n	n	12.6µM
O=C(NCC1CCCO1)C(c1cccs1)N(C(=O)c1ccc(-c2ccccc2)[nH]1)C1CCCC1 (stereo not given)	u	n	n	n	n	n
O=S1(=O)CC(c2ccccc2)=NN=C(c2ccccc2)C1	x	n	n	x	x	n
CCO/C=C1/C(=O)N(C)C(=O)c2cc(OC)ccc21	u	n	n	u	n	13µM
N#Cc1c(-c2ccncc2)cc(-c2ccc(F)cc2)nc1N	u	n	5.6µM	n	n	n
COc1cccc(-c2nnc3sc(-c4ccccn4)nn23)c1	n	n	n	n	n	n
Cc1cc(C)c2c(=O)cc(C(=O)Nc3sc4c(c3C(=O)NCC3CCCO3)CCCC4)oc2c1 (stereo not given)	x	x	n	x	x	n
N#Cc1ccc(C(=O)Nc2nc(SCc3ccc(Cl)cc3)n[nH]2)cc1	n	n	n	n	n	n
Cc1cc(NC(=O)N(C)CCc2c(C)nn(C)c2C)ccc1Br	x	x	n	x	x	n
CC1(C)CC(=O)C2=C(C1)OC(N)=C(C#N)C2c1cc2c(cc1[N+](=O)[O-])OCO2 (stereo not given)	u	n	n	16µM	n	n
C/C(=N/NS(=O)(=O)c1ccc(Cl)cc1)c1cccc(NC(=O)c2ccc(Cl)cc2Cl)c1	n	n	n	n	n	12.6µM
CC(C)(C)Cc1c(-c2ccc(Br)cc2)nc2ccc(Cl)cn12	x	n	n	x	x	u
Cc1ccc(S(=O)(=O)c2nnn3c2nc(NC2CCCCC2)c2sccc23)cc1C	x	x	n	x	x	n
COc1ccc(-c2cc3c(c4c2ccn4C)C2CCC3C2)cc1 (stereo not given)	x	n	n	x	x	35µM
COc1ccccc1-c1cc(C(F)(F)F)nc(S(C)(=O)=O)n1	n	n	n	n	n	35.5µM
CCc1ccc(Nc2ncnc3sc4c(c23)CCCC4)cc1	x	n	n	x	x	20µM
CN(C)c1ccc(/C=C/c2ccnc3ccccc23)cc1C=O	x	n	x	x	x	x
